Assay results: PubChem BioAssay AID1159580 (chemical genetic matrix, 2015)
“And” between values parts separate entries of the source, which are not always exact repeats. Equal entries are not always repeated. About 2,000 (36%) of roughly 5,500 compounds were called active. Inconclusive results (about 18%) are left out. Rule as the data show it: active = normalized growth mostly below about 0.91 (no sharp cut-off); inconclusive = no clear call, values can overlap the other calls; inactive = mostly above about 0.92. This is one part of the list.

Experiment: chemical genetic growth profiling, strain panel (AID 1159580);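 also: tested at 20 µM; growth read once vehicle control cultures reached saturation at 30 °C; 1 = growth at the plate median or of vehicle wells; lower values mean less growth of the strain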
Conditions: S. cerevisiae deletion strains, growth OD

Measured: normalized growth

ClC1=C(Cl)C2(Cl)C3C(Cl)C=CC3C1(Cl)C2(Cl)Cl (configuration not stated)
inactive: locus YAL013W, strain DEP1, hits give low values 0.999 | locus YAL021C, strain ccr4, hits give low values 0.99 | locus YAL026C, strain drs2, hits give low values 0.999 | locus YAL030W, strain snc1, hits give low values 1.01 | locus YBL061C, strain skt5, hits give low values 1.01 | locus YBR009C, strain hhf1, hits give low values 0.983 | locus YBR021W, strain FUR4, hits give low values 0.987 | locus YBR023C, strain chs3, hits give low values 0.998 | locus YBR171W, strain sec66, hits give low values 0.994 | locus YBR229C, strain ROT2, hits give low values 0.991 | locus YBR231C, strain swc5, hits give low values 0.999 | locus YBR279W, strain paf1, hits give low values 1 | locus YCL011C, strain gbp2, hits give low values 0.996 | locus YCL016C, strain dcc1, hits give low values 0.998 | locus YCL029C, strain bik1, hits give low values 0.965 | locus YCL061C, strain MRC1, hits give low values 0.996 | locus YCL069W, strain vba3, hits give low values 1.01 | locus YCR088W, strain abp1, hits give low values 0.998 | locus YDL005C, strain med2, hits give low values 1.01 | locus YDL035C, strain GPR1, hits give low values 0.962 | locus YDL040C, strain nat1, hits give low values 1.01 | locus YDL074C, strain BRE1, hits give low values 1 | locus YDL101C, strain DUN1, hits give low values 0.989 | locus YDL134C, strain PPH21, hits give low values 0.99 | locus YDL185W, strain tfp1, hits give low values 0.983 | locus YDL192W, strain arf1, hits give low values 0.98 | locus YDR001C, strain nth1, hits give low values 1 | locus YDR069C, strain doa4, hits give low values 0.981 | locus YDR101C, strain arx1, hits give low values 0.992 | locus YDR137W, strain rgp1, hits give low values 0.925 | locus YDR150W, strain NUM1, hits give low values 0.995 | locus YDR162C, strain NBP2, hits give low values 0.999 | locus YDR195W, strain ref2 0.913 | locus YDR297W, strain sur2, hits give low values 1 | locus YDR318W, strain mcm21, hits give low values 0.978 | locus YDR334W, strain swr1, hits give low values 1.02 | locus YDR335W, strain msn5, hits give low values 1.01 | locus YDR388W, hits give low values 0.974 | locus YDR392W, strain spt3, hits give low values 0.975 | locus YDR502C, strain sam2, hits give low values 0.984 | locus YEL003W, strain gim4, hits give low values 0.995 | locus YEL037C, strain rad23, hits give low values 1.01 | locus YEL061C, strain CIN8 (second series), hits give low values 1.01 | locus YEL061C, strain CIN8, hits give low values 1 | locus YER015W, strain faa2, hits give low values 0.992 | locus YER016W, strain bim1, hits give low values 1 | locus YER110C, hits give low values 0.978 | locus YER111C, strain swi4, hits give low values 1 | locus YER155C, strain BEM2 (second series), hits give low values 0.998 | locus YER155C, strain BEM2, hits give low values 1.01 | locus YER167W, strain BCK2, hits give low values 0.98 | locus YFR010W, strain ubp6, hits give low values 0.995 | locus YGL078C, strain dbp3, hits give low values 0.988 | locus YGL086W, strain mad1, hits give low values 0.99 | locus YGL167C, strain pmr1, hits give low values 0.998 | locus YGL173C, strain kem1, hits give low values 0.993 | locus YGL227W, strain vid30, hits give low values 1 | locus YGL240W, strain doc1, hits give low values 0.986 | locus YGL248W, strain PDE1, hits give low values 0.991 | locus YGL253W, strain hxk2, hits give low values 0.999 | locus YGR078C, strain PAC10, hits give low values 0.993 | locus YGR135W, strain pre9, hits give low values 0.982 | locus YGR229C, strain SMI1, hits give low values 0.985 | locus YGR252W, strain gcn5, hits give low values 0.957 | locus YHR013C, strain ard1, hits give low values 0.904 | locus YHR027C, strain rpn1, hits give low values 0.995 | locus YHR030C, strain SLT2, hits give low values 1 and 1.04 | locus YHR079C, strain IRE1 (second series), hits give low values 0.973 | locus YHR079C, strain IRE1, hits give low values 1 | locus YHR094C, strain hxt1, hits give low values 0.988 | locus YHR129C, strain ARP1, hits give low values 0.997 | locus YHR142W, strain chs7, hits give low values 0.996 | locus YHR200W, strain rpn10, hits give low values 0.987 | locus YIL066C, strain RNR3, hits give low values 0.971 | locus YIL073C, strain SPO22, hits give low values 0.922 | locus YIL125W, strain kgd1, hits give low values 1 | locus YIR030C, strain dcg1, hits give low values 0.989 | locus YJL092W, strain hpr5, hits give low values 0.998 | locus YJL095W, strain BCK1 (second series), hits give low values 1 | locus YJL095W, strain BCK1, hits give low values 1.03 and 1.04 | locus YJL115W, strain asf1, hits give low values 0.995 | locus YJL134W, strain LCB3, hits give low values 0.984 | locus YJL154C, strain vps35, hits give low values 1 | locus YJL164C, strain tpk1, hits give low values 0.953 | locus YJL166W, strain qcr8, hits give low values 0.943 | locus YJL168C, strain set2, hits give low values 0.977 | locus YJL187C, strain SWE1 (second series), hits give low values 0.989 | locus YJL187C, strain SWE1, hits give low values 1.01 | locus YJR043C, strain POL32, hits give low values 0.997 | locus YJR066W, strain TOR1, hits give low values 0.961
active: locus YDR159W, strain sac3, hits give low values 0.817 | locus YJL129C, strain trk1, hits give low values 0.854
